Laboratory results from PubChem BioAssay (Tox21).
Inconclusive results are not listed. The source made the active and inactive calls. Unless noted, the call rests on the fitted dose curve; in most records, active means well fitted curve in the direction sought with a large enough effect in the repeat runs; inconclusive means weak or mixed curves; inactive means no such curve, though single readings can be large; an effect the other way counts as inactive or inconclusive.

How the values were obtained:
[1] = qHTS assay to identify small molecule agonists of the estrogen receptor alpha (ER-alpha) signaling pathway in the presence of an antagonist - cell viability counter screen (AID 1259386); conditions: VM7Luc4E2 viability, CellTiter-Fluor fluorescence, 22 h; series mostly up to 92.4 µM;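 further: cells exposed to compounds for 22 h at 37 °C before the viability read; nearly all actives have a fitted effect of over 30% in size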; further: potency means the concentration at half of the fitted maximal effect
In short: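 ICI-182,780 at 10.0nM final accompanies the compound titration (15 concentrations, 22hr, 37C) on VM7Luc4E2 cells. The CellTiter-Fluor fluorescence readout runs in the same wells as the luciferase assay.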

[2] = biological target: Progesterone receptor (Homo sapiens) (UniProt P06401); test: qHTS assay to identify small molecule agonists of the progesterone receptor (PR) signaling pathway (AID 1346784; calls by dose curve; further: nearly all actives have a fitted effect of over 30% in size); conditions: PR-UAS-bla HEK293T, beta-lactamase FRET ratio, 16 h; series mostly up to 92.4 µM
Chain of Progesterone receptor (Homo sapiens) (P06401 whole entry, looked up): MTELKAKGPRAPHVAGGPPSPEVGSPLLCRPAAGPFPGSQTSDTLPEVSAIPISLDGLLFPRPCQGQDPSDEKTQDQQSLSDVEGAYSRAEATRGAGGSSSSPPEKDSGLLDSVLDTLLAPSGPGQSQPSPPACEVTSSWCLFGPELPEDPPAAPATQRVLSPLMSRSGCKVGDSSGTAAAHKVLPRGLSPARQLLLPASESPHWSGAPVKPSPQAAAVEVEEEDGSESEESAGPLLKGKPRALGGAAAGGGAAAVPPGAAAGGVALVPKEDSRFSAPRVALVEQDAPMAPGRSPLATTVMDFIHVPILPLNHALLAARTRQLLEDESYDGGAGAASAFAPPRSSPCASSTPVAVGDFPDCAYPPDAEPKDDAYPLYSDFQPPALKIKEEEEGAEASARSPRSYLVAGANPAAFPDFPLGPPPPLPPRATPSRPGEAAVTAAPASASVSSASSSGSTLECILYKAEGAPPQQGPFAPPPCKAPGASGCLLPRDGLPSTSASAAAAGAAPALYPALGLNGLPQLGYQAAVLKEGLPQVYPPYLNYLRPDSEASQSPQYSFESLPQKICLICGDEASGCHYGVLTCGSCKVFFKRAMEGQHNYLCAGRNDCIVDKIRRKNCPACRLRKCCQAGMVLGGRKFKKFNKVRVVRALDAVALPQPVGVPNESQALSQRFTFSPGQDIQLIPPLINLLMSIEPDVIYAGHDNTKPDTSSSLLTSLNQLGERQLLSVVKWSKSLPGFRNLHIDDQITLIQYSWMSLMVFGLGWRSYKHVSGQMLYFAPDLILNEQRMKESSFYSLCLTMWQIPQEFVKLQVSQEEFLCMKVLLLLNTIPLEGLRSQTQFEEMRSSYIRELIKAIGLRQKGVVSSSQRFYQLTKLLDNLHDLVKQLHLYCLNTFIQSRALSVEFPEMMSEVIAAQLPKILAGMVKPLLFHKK
In short: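 Using charcoal-stripped serum (2%) to limit endogenous steroids, PR-UAS-bla HEK 293T cells received compounds for 16 hr at 37C after 6 hr plating; beta-lactamase FRET fluorescence was recorded following 2 hr substrate loading at room temperature.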

[3] = biological target: Progesterone receptor (Homo sapiens) (UniProt P06401); test: qHTS assay to identify small molecule antagonists of the progesterone receptor (PR) signaling pathway (AID 1346795; active means well fitted inhibition curve with a large enough effect in the signal ratio in the repeat runs, not every such curve was filed as active; the % refers to the signal ratio); conditions: PR-UAS-bla HEK293T, beta-lactamase FRET ratio, 16 h; series mostly up to 92.4 µM
In short: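 Inhibition of R5020-induced (1 nM final) beta-lactamase reporter signal in PR-UAS-bla HEK293T cells was scored by FRET fluorescence after overnight (16 hr) compound treatment.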

[4] = qHTS assay to identify small molecule antagonists of the progesterone receptor (PR) signaling pathway - cell viability counter screen (AID 1346798); conditions: PR-UAS-bla HEK293T viability, CellTiter-Glo luminescence, 16 h; series mostly up to 92.4 µM; further: nearly all actives have a fitted effect of over 50% in size
In short: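 ATP content as viability readout: CellTiter-Glo luminescence, 30 min room temperature, in PR-UAS-bla HEK293T cells after 16 hr compound/R5020 treatment at 37C and 5% CO2.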

[5] = qHTS assay to identify small molecule antagonists of the TGF-beta/Smad signaling pathway - cell viability counter screen (AID 1346824); conditions: SBE-bla HEK293T viability, CellTiter-Glo luminescence; series mostly up to 76.8 µM; further: nearly all actives have a fitted effect of over 50% in size
In short: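 Cytotoxicity counter-screen run in the same wells as the beta-lactamase Smad reporter read: CellTiter-Glo luminescence after 30 min at room temperature. HEK 293T SBE-bla cells had 5 hr compound exposure at 37 C with TGF-beta1 (0.25 ng/mL stock).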

[6] = qHTS assay to identify small molecule agonists of the TGF-beta/Smad signaling pathway - cell viability counter screen (AID 1346829); conditions: SBE-bla HEK293T viability, CellTiter-Glo luminescence, 5 h; series mostly up to 76.8 µM; further: top concentration of the series differs between compounds; nearly all actives have a fitted effect of over 45% in size
In short: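 Compound-treated SBE-bla HEK 293T cells (5 hr, 37 C) were assessed for viability with CellTiter-Glo in parallel with the reporter read.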

[7] = qHTS assay to identify small molecule agonists of the TGF-beta/Smad signaling pathway (AID 1346859; active means well fitted activation curve with a large enough effect in the signal ratio in the repeat runs, not every such curve was filed as active; the % refers to the signal ratio); conditions: SBE-bla HEK293T, TGF-beta/Smad beta-lactamase reporter, 5 h; series mostly up to 76.8 µM
In short: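 Stable Smad binding element-beta-lactamase HEK 293T cells; 5 hr compound exposure at 37 C under 5% CO2; 2 hr room-temperature substrate step; fluorescence excited at 405 nm, collected at 460 nm and 530 nm.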

[8] = biological target: Thyrotropin-releasing hormone receptor (Homo sapiens) (UniProt P34981); test: qHTS assay to identify small molecule antagonists of the thyrotropin-releasing hormone receptor (TRHR) signaling pathway (AID 1346877; active means well fitted inhibition curve with a large enough effect in the repeat runs, not every such curve was filed as active); conditions: TRHR-HEK293, TRH-induced calcium fluorescence, antagonist mode; series mostly up to 51.3 µM
Chain of Thyrotropin-releasing hormone receptor (Homo sapiens) (P34981 whole entry, looked up): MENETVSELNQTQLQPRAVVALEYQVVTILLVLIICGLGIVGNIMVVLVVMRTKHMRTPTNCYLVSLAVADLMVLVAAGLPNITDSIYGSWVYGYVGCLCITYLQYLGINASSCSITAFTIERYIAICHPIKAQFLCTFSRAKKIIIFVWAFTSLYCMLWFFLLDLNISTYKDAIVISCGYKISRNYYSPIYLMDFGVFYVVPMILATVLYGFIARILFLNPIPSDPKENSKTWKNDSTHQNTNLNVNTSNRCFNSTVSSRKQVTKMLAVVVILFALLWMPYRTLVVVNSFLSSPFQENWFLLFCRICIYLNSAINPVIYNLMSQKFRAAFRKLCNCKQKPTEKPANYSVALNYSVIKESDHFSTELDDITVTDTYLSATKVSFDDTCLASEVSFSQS
In short: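 Screening used HEK293 cells engineered with TRHR, with a brief 5 min room-temperature compound exposure preceding addition of TRH to 1 nM. The read-out was kinetic calcium-dye fluorescence, concentration-response from 15 doses in triplicate.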

[9] = biological target: Thyrotropin-releasing hormone receptor (Homo sapiens) (UniProt P34981); test: qHTS assay to identify small molecule agonists of the thyrotropin-releasing hormone receptor (TRHR) signaling pathway (AID 1346891; calls by dose curve;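 further: HEK293 cells expressing TRHR with calcium dye readout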); conditions: TRHR-HEK293 calcium fluorescence, agonist mode; series mostly up to 57.6 µM
In short: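 In 1536-format, 1500 TRHR-Hek293 cells per well grew 18 h, took up calcium dye for 2 h at 37 °C, received compound, and were read kinetically; 15-point titrations, triplicates.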

[10] = Caspase-3/7 induction in HepG2 cells by small molecules, qHTS assay (AID 1346978); conditions: HepG2 caspase-3/7 activation, Caspase-Glo luminescence, 17 h; series mostly up to 92.4 µM; further: nearly all actives have a fitted effect of over 15% in size
In short: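 Caspase-3/7 induction was measured by Caspase-Glo 3/7 luminescence (30 min, room temperature) after a 17 hr compound exposure of wild-type HepG2 cells seeded at 2,000 per well and pre-incubated 5 hr.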

[11] = Caspase-3/7 induction in CHO-K1 cells by small molecules, qHTS cell viability counter screen (AID 1346979); conditions: CellTiter-Fluor fluorescence, 17 h; series mostly up to 92.4 µM; further: nearly all actives have a fitted effect of over 35% in size; further: potency means the concentration at half of the fitted maximal effect
In short: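 To flag cytotoxic compounds, treated CHO-K1 wild-type cells were given CellTiter-Fluor at 16hr and read fluorescently after 1hr at 37C; the caspase-3/7 luminescence was measured in these same wells.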

[12] = Caspase-3/7 induction in CHO-K1 cells by small molecules, qHTS assay (AID 1346980); conditions: CHO-K1 caspase-3/7 induction, Caspase-Glo luminescence, 17 h; series mostly up to 92.4 µM; further: nearly all actives have a fitted effect of over 15% in size
In short: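 Luminescent Caspase-Glo 3/7 read (30min, room temperature) quantified apoptosis induction. Cells were wild-type CHO-K1, treated with compound for 17hr at 37 C and 5% CO2.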

[13] = biological target: Nuclear receptor subfamily 1 group I member 2 (Homo sapiens) (UniProt O75469); test: Human pregnane X receptor (PXR) small molecule agonists, qHTS assay (AID 1346982); conditions: PXR-Luc HepG2, CYP3A4 luciferase reporter, 24 h; series mostly up to 92.4 µM; further: nearly all actives have a fitted effect of over 35% in size; further: potency means the concentration at half of the fitted maximal effect
Chain of Nuclear receptor subfamily 1 group I member 2 (Homo sapiens) (O75469 whole entry, looked up): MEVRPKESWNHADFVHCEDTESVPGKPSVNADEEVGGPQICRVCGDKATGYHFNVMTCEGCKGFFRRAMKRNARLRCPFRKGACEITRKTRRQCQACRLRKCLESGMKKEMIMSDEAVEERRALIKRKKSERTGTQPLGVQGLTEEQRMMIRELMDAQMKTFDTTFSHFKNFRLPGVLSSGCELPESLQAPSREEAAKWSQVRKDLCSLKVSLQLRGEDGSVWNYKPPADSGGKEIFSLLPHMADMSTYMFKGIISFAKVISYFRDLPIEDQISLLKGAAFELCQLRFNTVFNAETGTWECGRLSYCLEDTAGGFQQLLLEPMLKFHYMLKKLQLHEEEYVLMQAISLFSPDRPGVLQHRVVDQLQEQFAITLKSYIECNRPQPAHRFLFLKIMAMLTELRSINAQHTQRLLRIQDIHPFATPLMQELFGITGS
In short: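 We seeded PXR-Luc HepG2 cells in assay medium containing 5% charcoal-stripped FBS, added compounds 5 hr later, incubated 24 hr, and read luminescence with ONE-Glo reagent.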

[14] = biological target: Nuclear receptor subfamily 1 group I member 2 (Homo sapiens) (UniProt O75469); test: CYP3A4 induction through human pregnane X receptor (PXR) by small molecules, qHTS assay (AID 1346984); conditions: DPX-2 HepG2 PXR, CYP3A4-luciferin luminescence, 24 h; series mostly up to 46.1 µM; further: nearly all actives have a fitted effect of over 40% in size; further: potency means the concentration at half of the fitted maximal effect
In short: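 qHTS, concentration-response format: HepG2 DPX-2 line, PXR/CYP3A4-luc. Exposure 24 h, 37C. Substrate Luciferin-IPA 3uM final, 3 h. Detection One-Glo, 30 min RT.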

[15] = biological target: Nuclear receptor subfamily 1 group I member 2 (Homo sapiens) (UniProt O75469); test: Human pregnane X receptor (PXR) activation by small molecules, qHTS assay (AID 1346985); conditions: DPX-2 HepG2 CYP3A4-luciferase, 24 h; series mostly up to 38.3 µM; further: nearly all actives have a fitted effect of over 40% in size
In short: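 DPX-2 cells (HepG2 co-transfected with a PXR response element and a CYP3A4-promoter luciferase construct) were seeded at 2,000 per well, rested 5 hr at 37C, then exposed to DMSO-dissolved compounds for 24 hr. Activation was read as luciferase luminescence.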

[16] = biological target: Cytochrome P450 2D6 (Homo sapiens) (UniProt P10635); test: Cytochrome P450 Family 2 Subfamily D Member 6 (CYP2D6) small molecule antagonists: luciferase reporter qHTS assay (AID 1671196); conditions: P450-Glo CYP2D6 enzyme assay, luciferin luminescence, 1 h; series mostly up to 115 µM; further: nearly all actives have a fitted effect of over 50% in size; further: potency means the concentration at half of the fitted maximal effect
Chain of Cytochrome P450 2D6 (Homo sapiens) (P10635 whole entry, looked up): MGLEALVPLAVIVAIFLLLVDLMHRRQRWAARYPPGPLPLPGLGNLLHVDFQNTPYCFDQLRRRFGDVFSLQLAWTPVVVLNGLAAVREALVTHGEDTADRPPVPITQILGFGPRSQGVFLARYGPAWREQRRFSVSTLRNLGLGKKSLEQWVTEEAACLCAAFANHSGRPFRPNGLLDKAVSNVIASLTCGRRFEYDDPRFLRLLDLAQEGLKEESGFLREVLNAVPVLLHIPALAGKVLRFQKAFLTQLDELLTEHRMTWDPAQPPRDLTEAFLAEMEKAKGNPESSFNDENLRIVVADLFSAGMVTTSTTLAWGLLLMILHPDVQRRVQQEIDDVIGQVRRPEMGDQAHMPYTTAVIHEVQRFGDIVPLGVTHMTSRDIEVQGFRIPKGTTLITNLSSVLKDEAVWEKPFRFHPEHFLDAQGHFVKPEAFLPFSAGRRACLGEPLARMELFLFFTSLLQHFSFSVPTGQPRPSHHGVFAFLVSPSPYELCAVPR
In short: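 Luminescence (RLU), read 20 min after detection reagent, indicated CYP2D6 conversion of proluciferin to luciferin during a 1 h NADPH-dependent reaction at room temperature.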

[17] = qHTS assay to identify small molecule agonists of the progesterone receptor (PR) signaling pathway - cell viability counter screen (AID 1346799; calls by dose curve; further: nearly all actives have a fitted effect of over 45% in size); conditions: PR-UAS-bla HEK293T viability, CellTiter-Glo luminescence, 16 h; series mostly up to 92.4 µM
In short: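 Cytotoxicity in PR-bla HEK293T cells: 16 h compound, 37C; CellTiter-Glo added post-FRET read; luminescence after 30 min RT.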

[18] = Human pregnane X receptor (PXR) small molecule agonists, qHTS cell viability counter screen (AID 1346977); conditions: PXR-Luc HepG2 viability, CellTiter-Fluor, 24 h; series mostly up to 92.4 µM; further: nearly all actives have a fitted effect of over 50% in size; further: potency means the concentration at half of the fitted maximal effect
In short: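 Readout is CellTiter-Fluor fluorescence from PXR-Luc HepG2 cells. Plated cells rested 5hr, then were treated with compounds for 24hr at 37C and 5% CO2, with reagent present during the last hour.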

[19] = Caspase-3/7 induction in HepG2 cells by small molecules, qHTS cell viability counter screen (AID 1346981); conditions: CellTiter-Fluor fluorescence, 17 h; series mostly up to 92.4 µM; further: nearly all actives have a fitted effect of over 30% in size; further: potency means the concentration at half of the fitted maximal effect
In short: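 Multiplexed with the caspase-3/7 assay: HepG2 cells, 16 hr compound treatment, CellTiter-Fluor viability detection by fluorescence.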

[20] = biological target: Nuclear receptor subfamily 1 group I member 2 (Rattus norvegicus) (UniProt Q9R1A7); test: Rat pregnane X receptor (rPXR) activation by small molecules, qHTS assay (AID 1346983); conditions: rPXR luciferase reporter cells, One-Glo luminescence, 24 h; hits give high values; further: nearly all actives have a fitted effect of over 20% in size
Chain of Nuclear receptor subfamily 1 group I member 2 (Rattus norvegicus) (Q9R1A7 whole entry, looked up): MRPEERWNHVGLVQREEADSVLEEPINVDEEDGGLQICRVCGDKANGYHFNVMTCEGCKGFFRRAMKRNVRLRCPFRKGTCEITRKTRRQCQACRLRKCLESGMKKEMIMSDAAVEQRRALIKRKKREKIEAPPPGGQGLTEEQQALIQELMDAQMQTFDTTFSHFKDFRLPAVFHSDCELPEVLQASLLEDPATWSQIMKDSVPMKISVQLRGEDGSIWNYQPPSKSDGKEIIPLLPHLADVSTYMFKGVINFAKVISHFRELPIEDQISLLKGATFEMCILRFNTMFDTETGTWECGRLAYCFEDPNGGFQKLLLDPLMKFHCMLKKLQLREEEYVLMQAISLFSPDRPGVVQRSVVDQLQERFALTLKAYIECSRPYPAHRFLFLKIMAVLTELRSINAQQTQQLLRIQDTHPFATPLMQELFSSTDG
In short: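 Luminescent readout (One-Glo luciferase, 30 min room temperature) followed 24 hr compound treatment at 37 C of rPXR cells plated 2,000 per well and preincubated 5hr; qHTS format with compounds delivered in DMSO.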
On the % scale 0 is the no-effect control and ±100 the full control effect.

COC(=O)C1=C(C)NC(C)=C(C(=O)OCCN2CCN(C(c3ccccc3)c3ccccc3)CC2)C1c1cccc([N+](=O)[O-])c1 (stereo not drawn)
active: Potency [11] 21.1 µM | Potency [16] 2.75 µM
inactive: Potency [1] | Potency [2] | Potency [3] | Potency [4] | Potency [5] | Potency [6] | Potency [7] | Potency [8] | outcome [9] | Potency [10] | Potency [12] | Potency [13] | Potency [14] | Potency [15]

CC/C=C\CCCCCO
inactive: Potency [1] | Potency [2] | Potency [3] | Potency [17] | Potency [5] | Potency [6] | Potency [7] | Potency [18] | Potency [10] | Potency [11] | Potency [12] | Potency [19] | Potency [13] | Potency [16]

COc1ccc2cc1Oc1ccc(cc1)C[C@H]1c3c(cc4c(c3Oc3cc5c(cc3OC)CCN(C)[C@@H]5C2)OCO4)CCN1C
active: Potency [1] 13.3 µM | Potency [18] 11.9 µM | Potency [19] 26.6 µM | Potency [13] 9.44 µM | Potency [14] 10 µM | Potency [16] 15.5 µM
inactive: Potency [2] | Potency [3] | Potency [17] | Potency [5] | Potency [6] | Potency [8] | outcome [9] | Potency [12]

C[C@H]1NCc2cc(-c3ccc4c(=O)c(C(=O)O)cn(C5CC5)c4c3OC(F)F)ccc21
inactive: activity change, negative = cytotoxicity [1] 1.35% [at 19 µM] | activation [2] -1.22% [at 19 µM] | activity change, negative = inhibition [3] 2.98% [at 18.9 µM] | activity change, negative = cytotoxicity [17] -10.9% [at 19 µM] | viability change, negative = cytotoxic [5] -2.18% [at 15.8 µM] | activity change, negative = cytotoxicity [6] 0.347% [at 15.8 µM] | activation [7] -4.87% [at 15.8 µM] | activity, negative = inhibition [8] 5.68% [at 10.5 µM] | activation [9] 0.004% [at 11.8 µM] | caspase activation [10] -1.73% [at 19 µM] | caspase-3/7 activation [12] 0.0016% [at 19 µM] | activity change, negative = cytotoxicity [19] -1.4% [at 19 µM] | activation [13] -6.61% [at 19 µM]

[Cl][Pt-2]([Cl])([Cl])[Cl]
active: Potency [16] 40.1 µM
inactive: Potency [1] | Potency [2] | Potency [3] | Potency [4] | Potency [6] | Potency [7] | Potency [8] | outcome [9] | Potency [18] | Potency [10] | Potency [12] | Potency [19] | Potency [13]

Cc1cccc(C(=O)O)c1O
inactive: Potency [1] | Potency [2] | Potency [3] | Potency [4] | Potency [5] | Potency [6] | Potency [7] | Potency [8] | outcome [9] | Potency [18] | Potency [10] | Potency [11] | Potency [12] | Potency [19] | Potency [13] | max activation [20] -0.388% | Potency [14] | Potency [15] | Potency [16]

Cc1cc(-c2ccc(N=Nc3cc(S(=O)(=O)O)c4ccccc4c3N)c(C)c2)ccc1N=Nc1cc(S(=O)(=O)O)c2ccccc2c1N
active: Potency [1] 30.8 µM | Potency [13] 19.4 µM | Potency [16] 2.26 µM
inactive: Potency [2] | Potency [3] | Potency [4] | Potency [5] | Potency [6] | Potency [8] | outcome [9] | Potency [10] | Potency [12] | Potency [19]
